TbREL1 primary: TbREL1 inhibition, primary screen; P86926; TbREL1 RNA ligation, FRET fluorescence; inhibition, % at 9.66 µM; hit rate 0.49% among 89,000; AID 1117264;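 active = inhibition above the mean inhibition across all screened compounds plus 3 SD, cut at about 11% in these data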;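 also: 0% = plate median of test wells and 100% = NSC42067 control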
Target sequence (P86926 whole entry, looked up): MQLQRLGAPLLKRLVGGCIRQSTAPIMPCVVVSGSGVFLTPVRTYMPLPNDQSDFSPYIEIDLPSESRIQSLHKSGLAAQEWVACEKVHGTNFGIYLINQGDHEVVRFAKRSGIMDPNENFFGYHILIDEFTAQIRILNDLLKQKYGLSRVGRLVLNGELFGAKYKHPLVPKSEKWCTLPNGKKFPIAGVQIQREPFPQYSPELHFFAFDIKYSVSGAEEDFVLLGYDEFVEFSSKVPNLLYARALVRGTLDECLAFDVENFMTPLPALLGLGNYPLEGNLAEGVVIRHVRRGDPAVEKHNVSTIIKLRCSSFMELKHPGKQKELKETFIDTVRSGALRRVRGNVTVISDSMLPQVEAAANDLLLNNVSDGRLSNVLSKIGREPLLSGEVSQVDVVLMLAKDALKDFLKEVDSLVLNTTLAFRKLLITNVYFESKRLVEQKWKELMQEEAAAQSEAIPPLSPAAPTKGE
TbREL1 conf: TbREL1 inhibition, confirmation; shares compounds with TbREL1 primary; TbREL1 RNA ligation, FRET fluorescence; inhibition, % at 9.66 µM; hit rate 37% among 390;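 active = mean inhibition across replicates above a set limit taken from the earlier primary screen, cut at about 11% in these data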;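 also: 0% = REL1 with substrate and DMSO and 100% = REL1 plus control inhibitor NSC42067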
Numbers without * were called inactive. The entries come from a sample that favours hits as a whole.

CN(CC(=O)Nc1ccccc1Cl)C(=O)C1CCN(C(=O)c2ccc(F)cc2)CC1 was read as TbREL1 primary -2.
O=C(NCCc1ccc(O)cc1)c1[nH]c(C(F)(F)F)nc1-c1ccccc1 was read as TbREL1 primary 1.
`COC(=O)C1=C(C)N(Cc2cccc(C(F)(F)F)c2)C(=NCC2CC2)NC1c1ccccc1C(F)(F)F` (centres undefined) gave TbREL1 primary 15* and TbREL1 conf 15*.
Screening Nc1cc(S(=O)(=O)O)cc([N+](=O)[O-])c1O returned TbREL1 primary 21* and TbREL1 conf 59*.
CC(NCC(O)COc1ccc2ccccc2c1)c1ccccc1 (centres undefined) was read as TbREL1 primary 14* and TbREL1 conf 14*.
For O=C(Cn1nnc(-c2ccncc2)n1)Nc1ccc(Cl)cc1 the results were TbREL1 primary 0.
For CCN1C[C@@H]2[C@@H]3C(=O)N(C)C(=O)[C@@H]3[C@](Cc3ccccc3)(C1=O)N2C(=O)c1ccc(Br)cc1 the results were TbREL1 primary -2.
O=C(NCc1ccc(OC(F)(F)F)cc1)c1cccc2c1C(=O)c1ccc(N3CCCCC3)cc1S2(=O)=O was read as TbREL1 primary 5.
`O=C1CCCCC1Nc1ccc([N+](=O)[O-])cc1` (centres undefined) gave TbREL1 primary 18* and TbREL1 conf 2.
For CC(=O)NCCc1ccc(C(=O)COC(=O)c2cccs2)cc1 the results were TbREL1 primary 2.
For CC(=O)N1CCCN(S(=O)(=O)c2ccc3c(c2)n(C)c(=O)c(=O)n3C)CC1 the results were TbREL1 primary 1.
For Cc1ccc(CN2CCCCC(NC(=O)Nc3ccccc3)C2=O)cc1 (centres undefined) the results were TbREL1 primary 2.
`CC(C)C[C@H](NC1(C(=O)NC2CCCCC2)CCC1)C(=O)NCC(c1ccccc1)c1ccccc1` gave TbREL1 primary -1.
CCCCC(=O)N[C@H]1CC[C@@]23CCCN2C(=O)CCC[C@H]3[C@H]1C was read as TbREL1 primary -2.
C=CCN=C1NC(c2ccc(C(F)(F)F)cc2)C(C(=O)OC)=C(C)N1Cc1ccccc1C(F)(F)F (centres undefined) was read as TbREL1 primary 10.
For COc1ccccc1C(=O)NC1CCCCN(Cc2ccc(C)cc2)C1=O (centres undefined) the results were TbREL1 primary -2.
For N#C/C(=C/c1ccc(O)c(O)c1)C(=O)NCc1ccc(Cl)cc1 the results were TbREL1 primary 46* and TbREL1 conf 1.
For O=C(NC1(O)C(=O)c2ccccc2C1=O)c1ccccc1 the results were TbREL1 primary 22* and TbREL1 conf 49*.
`COC(CNC(=O)[C@H](Cc1c[nH]c2ccccc12)NC1(C(=O)NC2CCCCC2)CCCCC1)OC` gave TbREL1 primary -4.
For Cc1ccc(N2C(=O)/C(=C\c3ccco3)SC2=S)cc1 the results were TbREL1 primary 2.
`COc1ccc(-n2c(COc3ccc(C)cc3)nnc2SCC(=O)c2ccc(-c3ccccc3)cc2)cc1` gave TbREL1 primary 0.
For O=C(N[C@H](Cc1ccccc1)C(=O)NCc1cccc2ccccc12)[C@H]1O[C@@H](n2ccc(=O)[nH]c2=O)[C@H](O)[C@@H]1O the results were TbREL1 primary -1.
Screening O=C(O)c1ccccc1-c1ccc(C=c2sc3nc4cc(Br)cnc4n3c2=O)o1 returned TbREL1 primary 45* and TbREL1 conf 48*.
For CN(Cc1ccccc1)C(=O)c1csc([C@@H]2C[C@H](O)[C@@H](CO)O2)n1 the results were TbREL1 primary -2.
For O=C(Nc1nc2c(s1)CCc1ccccc1-2)c1ccco1 the results were TbREL1 primary 0.
Cc1[nH]c2ccccc2c1CCN(Cc1cccs1)C(=O)Nc1cccc2c1OCO2 was read as TbREL1 primary -8.
COCCN(C(=O)/C=C/c1ccccc1)c1c(N)n(Cc2ccccc2)c(=O)[nH]c1=O was read as TbREL1 primary 2.
Screening CC(=O)Nc1cc2c3ccccc3ccc2c2ccccc12 returned TbREL1 primary 32* and TbREL1 conf 5.
For COC(=O)[C@]12C[C@H](CC(=O)N3CCSCC3)C(=O)N(Cc3cccc4ccccc34)C1=C[C@H](C(C)(C)C)O[C@@H]2C the results were TbREL1 primary 8.
Screening COC(=O)c1cc(S(=O)(=O)N2CCCN(C(C)=O)CC2)cn1C returned TbREL1 primary 2.
Screening CN(C(=O)/C=C/c1ccco1)c1ccccc1C(=O)O returned TbREL1 primary 2.
COP(=O)(CC(=O)O)C(CC(C)C)NC(=O)OCc1ccccc1 (centres undefined) was read as TbREL1 primary 4.
For CCOC(=O)c1csc(NC(=O)C2CCCN(S(=O)(=O)c3ccc(C)cc3)C2)n1 (centres undefined) the results were TbREL1 primary -3.
For Cc1ccc(C2(C)NC(=O)N(CC(=O)NCCC3=CCCCC3)C2=O)cc1 (centres undefined) the results were TbREL1 primary -1.
For CN(C)CCCN(C(=O)c1ccc(S(=O)(=O)N2CCc3ccccc32)cc1)c1nc2ccc(Cl)cc2s1 the results were TbREL1 primary 6.
O=C(COc1cccc(Cl)c1Cl)NC1CC1 was read as TbREL1 primary 2.
`COC(=O)C1=C(C)N(CCCC(=O)O)C(=O)NC1c1ccc2c(c1)OCO2` (centres undefined) gave TbREL1 primary 2.
For CCCNC(=O)c1ccc2nc(-c3ccccc3)c(-c3ccccc3)nc2c1 the results were TbREL1 primary -1.
`CCC[C@H]1[C@@H](OC(=O)NCc2ccc(C)cc2)CC[C@@]23CCCN2C(=O)CCC[C@@H]13` gave TbREL1 primary -3.
Screening O=C(Nc1cccc(F)c1)c1ccc(S(=O)(=O)N2CCOCC2)cc1 returned TbREL1 primary -2.
`CC(=O)Nc1ccccc1NC(=O)COc1cccc2ccccc12` gave TbREL1 primary 0.
Cc1ccc(NC(=O)[C@@H]2CCCN2S(=O)(=O)c2cccc3cccnc23)c(C)c1 was read as TbREL1 primary -5.
For O=C(OCCOc1ccc(Br)cc1)c1cnccn1 the results were TbREL1 primary -2.
For O=C(CCN1CCOCC1)N/N=C/c1cc(Br)cc(Br)c1O the results were TbREL1 primary 3.
CCCCN1C(Nc2ccccc2)=NC[C@@H]1Cc1ccccc1 was read as TbREL1 primary 2.
`CC(=O)c1ccc(-c2cc(C(C)=O)c3n(c2=O)CCC3)cc1` gave TbREL1 primary -2.
Screening CCOC(=O)C1(C)CCCN(C(=O)c2cccs2)C1 (centres undefined) returned TbREL1 primary -2.
For CCOc1ccc(NC(=O)CSC2=NN3CCCC(=O)N=C3S2)cc1 the results were TbREL1 primary -3.
For CC(C)C[C@H](NC1(C(=O)NC2CCCCC2)CCN(C(=O)OC(C)(C)C)CC1)C(=O)NCCc1c[nH]c2ccccc12 the results were TbREL1 primary 1.
Screening COc1ccc([C@H]2OC(=O)C[C@@H]2C(=O)N2CCN(c3ccccc3Cl)CC2)cc1OC returned TbREL1 primary 0.
CCOc1ccccc1OCC(=O)Nc1ccc(Cl)cc1Cl was read as TbREL1 primary -1.
`COc1ccc(-c2cc(-c3ccccc3)nc(SCC(=O)Nc3nccs3)c2C#N)cc1` gave TbREL1 primary -1.
CCC[C@H]1[C@@H](NC(=O)c2cccnc2)CC[C@@]23CCCN2C(=O)CCC[C@@H]13 was read as TbREL1 primary 4.
`CC(C)C[C@@H]1CN=C(N)N1C[C@@H]1CCCN1C[C@@H](C(C)C)N1C[C@@H](Cc2ccccc2)N(CCCC2CCCC2)C1=N` gave TbREL1 primary 13*.
Screening O=C(COC(=O)c1ccccn1)NC12CC3CC(CC(C3)C1)C2 returned TbREL1 primary 0.
O=C(NC1CCCCC1)C1CCCN(S(=O)(=O)c2cccc3cccnc23)C1 (centres undefined) was read as TbREL1 primary 13* and TbREL1 conf 6.

Compound activity: PubChem, The Scripps Research Institute Molecular Screening Center
